Our source for the outcome and AC50 values is PubChem BioAssay (EPA / NIEHS).

Test [1] in a line: ATG_TAL_CIS: Attagene CIS-FACTORIAL HepG2 Assay for human TAL Basal Promoter (AID 2282966; active means hit-call score of the fitted dose curve at least 0.9, where 1 is the maximum; inactive means score below 0.9;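 further: background control endpoint measuring basal TAL promoter reporter mRNA not a specific factor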). As to conditions: HepG2 Attagene cis-factorial TAL promoter reporter; actives raise or lower the signal. The gist of the method:
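Background-control endpoint: basal TAL promoter reporter transcripts in transiently transfected HepG2, measured 24 h after dosing. Read-out by RT-PCR with fluorescent primer extension and capillary electrophoresis; gain or loss of signal fitted relative to DMSO.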

Test [2] in a line: ATG_VDRE_CIS: Attagene CIS-FACTORIAL HepG2 Assay for human Vitamin D Receptor Element (VDRE) (AID 2282968; active means hit-call score of the fitted dose curve at least 0.9, where 1 is the maximum; inactive means score below 0.9). Particulars: HepG2 VDRE cis-reporter transcription, actives raise or lower the signal. The gist of the method:
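Compounds were applied for 24 h to HepG2 cells transfected with promoter-regulated reporter units. Total RNA was reverse-transcribed, and reporter amplicons were fluorescently labelled and sized by capillary electrophoresis.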

The target of test [3] is X-box-binding protein 1 (Homo sapiens) (UniProt P17861). Kind of test: ATG_Xbp1_CIS: Attagene CIS-FACTORIAL HepG2 Assay for human X-box Binding Protein 1 (XBP1) (AID 2282972; active means hit-call score of the fitted dose curve at least 0.9, where 1 is the maximum; inactive means score below 0.9). As to conditions: HepG2 XBP1 cis-element reporter, Attagene multiplex; actives raise or lower the signal. The gist of the method: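 Human hepatoma HepG2, cis-element reporter system, 24 h treatment; mRNA quantified by RT-PCR/CE fluorescence; fit relative to DMSO.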
Sequence of X-box-binding protein 1 (Homo sapiens) (P17861 whole entry, looked up): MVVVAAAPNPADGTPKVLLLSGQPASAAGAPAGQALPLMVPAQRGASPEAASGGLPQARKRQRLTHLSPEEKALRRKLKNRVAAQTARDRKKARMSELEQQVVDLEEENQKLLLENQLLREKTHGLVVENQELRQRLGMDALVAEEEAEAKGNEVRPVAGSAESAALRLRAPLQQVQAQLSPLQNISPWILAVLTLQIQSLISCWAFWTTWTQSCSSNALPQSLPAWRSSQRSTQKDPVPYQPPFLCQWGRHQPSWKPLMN

A short description of test [4]: ATG_GAL4_TRANS: Attagene TRANS-FACTORIAL HepG2 Assay for GAL4 (Internal Marker) (AID 2282976). As to conditions: HepG2 Attagene TRANS GAL4 internal marker reporter. The gist of the method: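 In transfected human HepG2 liver cells dosed 24 h, GAL4 reporter mRNA serves as a baseline marker. Detection by RT-PCR with fluorescent capillary electrophoresis, activity fitted upward relative to DMSO.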

The target in test [5] is Glucocorticoid receptor (Homo sapiens) (UniProt P04150). The experiment in a line: ATG_GR_TRANS: Attagene TRANS-FACTORIAL HepG2 Assay for human Glucocorticoid Receptor (GR) (AID 2282978).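 Further: activators score as hits since higher reporter transcript over DMSO is fitted.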 As to conditions: HepG2 Attagene TRANS GR reporter, mRNA transcription. The gist of the method:
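Fluorescent capillary-electrophoresis quantitation of reporter mRNA is the readout, taken 24 h after dosing human HepG2 cells carrying transiently transfected GAL4-UAS reporter units activated by chimeric NR-GAL4 fusions; activity scored as induction over DMSO.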

Test [6] concerns the target Bile acid receptor (Homo sapiens) (UniProt Q96RI1). Kind of test: ATG_FXR_TRANS: Attagene TRANS-FACTORIAL HepG2 Assay for Farnesoid X Receptor (FXR) (AID 2282979).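 Further: hits raise reporter mRNA above DMSO so AC50 marks FXR activation.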 As to conditions: HepG2 Attagene TRANS FXR-GAL4 reporter transcription. In a few lines: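 Reporter transcripts from transfected HepG2 cells were measured 24 h after dosing, using RT-PCR with capillary electrophoresis of 6-FAM-labelled fragments. The read-out reflects activity of exogenous FXR-Gal4 chimera on GAL4-UAS units, with induction relative to DMSO.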

Test [7] deals with Oxysterols receptor LXR-alpha (Homo sapiens) (UniProt Q13133). The experiment in a line: ATG_LXRa_TRANS: Attagene TRANS-FACTORIAL HepG2 Assay for human Liver X Receptor alpha (LXRa) (AID 2282980). Particulars: HepG2 Attagene TRANS reporter, LXRa transactivation. The gist of the method:
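Chemical-induced reporter mRNA measured by RT-PCR with fluorescent labelling and capillary electrophoresis after 24 h dosing of transiently transfected HepG2 cells expressing exogenous NR-Gal4 chimeras; increases scored against DMSO baseline.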

Test [8] concerns the target Hepatocyte nuclear factor 4-alpha (Homo sapiens) (UniProt P41235). Kind of test: ATG_HNF4a_TRANS: Attagene TRANS-FACTORIAL HepG2 Assay for human Hepatocyte Nuclear Factor 4 alpha (HNF4a) (AID 2282982). As to conditions: HepG2 HNF4a transactivation reporter, mRNA readout. The gist of the method:
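Endpoint reflects transcriptional activation of a GAL4-UAS reporter by an HNF4a-GAL4 chimera in transfected HepG2 cells, 24 h post-dosing. Fluorescence from RT-PCR products separated by capillary electrophoresis; DMSO baseline.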

Test [9] can be described thus: ATG_M_06_TRANS: Attagene TRANS-FACTORIAL HepG2 Assay for M06 Transcription Factor (Internal Marker) (AID 2282983). As to conditions: HepG2 Attagene TRANS M06 internal marker reporter. In a few lines:
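Background-control reporter readout: after 24 h chemical exposure of transiently transfected HepG2 (GAL4-UAS reporter units), mRNA quantified by RT-PCR with fluorescent labeling and capillary electrophoresis. Gain-of-signal fitting against DMSO baseline.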

The target in test [10] is Transcriptional activator Myb (Homo sapiens) (UniProt P10242). The experiment in a line: ATG_Myb_CIS: Attagene CIS-FACTORIAL HepG2 Assay for human Myeloblastosis (Myb) Proto-Oncogene Transcription Factor (AID 2282986; active means hit-call score of the fitted dose curve at least 0.9, where 1 is the maximum; inactive means score below 0.9). Particulars: HepG2 Attagene CIS-FACTORIAL Myb reporter transcription; actives raise or lower the signal. In a few lines: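 Reporter transcript levels, quantified by fluorescent RT-PCR and capillary electrophoresis, serve as the read-out. Transfected HepG2 cells carrying cis-promoter reporter units are dosed for 24 hours, and curves are fitted bidirectionally against DMSO controls.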
Sequence of Transcriptional activator Myb (Homo sapiens) (P10242 whole entry, looked up): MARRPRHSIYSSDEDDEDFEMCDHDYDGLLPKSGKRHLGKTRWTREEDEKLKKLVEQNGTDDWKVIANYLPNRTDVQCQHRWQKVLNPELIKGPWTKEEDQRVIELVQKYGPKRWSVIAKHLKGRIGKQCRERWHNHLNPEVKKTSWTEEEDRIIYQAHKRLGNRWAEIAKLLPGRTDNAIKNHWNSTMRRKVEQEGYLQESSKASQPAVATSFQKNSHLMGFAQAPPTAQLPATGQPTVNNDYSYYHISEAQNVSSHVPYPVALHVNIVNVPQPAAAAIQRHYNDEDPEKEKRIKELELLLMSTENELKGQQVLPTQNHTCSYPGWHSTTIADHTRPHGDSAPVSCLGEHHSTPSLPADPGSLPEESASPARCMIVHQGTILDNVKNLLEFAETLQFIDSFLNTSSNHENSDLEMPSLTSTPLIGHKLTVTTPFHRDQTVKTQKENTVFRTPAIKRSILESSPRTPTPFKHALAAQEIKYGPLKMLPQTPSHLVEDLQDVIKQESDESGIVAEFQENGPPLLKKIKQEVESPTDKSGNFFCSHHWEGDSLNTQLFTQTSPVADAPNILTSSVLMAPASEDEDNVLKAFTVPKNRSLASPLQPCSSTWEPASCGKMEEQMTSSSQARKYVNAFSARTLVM

Test [11] addresses Nuclear respiratory factor 1 (Homo sapiens) (UniProt Q16656). The experiment in a line: ATG_NRF1_CIS: Attagene CIS-FACTORIAL HepG2 Assay for human Nuclear Respiratory Factor 1 (NRF1) Orphan Gene (AID 2282987; active means hit-call score of the fitted dose curve at least 0.9, where 1 is the maximum; inactive means score below 0.9). As to conditions: HepG2 NRF1 cis-element reporter, Attagene multiplex; actives raise or lower the signal. In a few lines: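 Multiplexed cis-reporter assay, HepG2 cells, 24 h treatment. Total RNA → oligo(dT) RT → PCR with reporter-specific primers → 6-FAM primer extension → HpaI cut → CE. Bidirectional fit vs DMSO.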

The target of test [12] is Steroid hormone receptor ERR1 (Homo sapiens) (UniProt P11474). Kind of test: ATG_ERRa_TRANS: Attagene TRANS-FACTORIAL HepG2 Assay for human Estrogen-Related Receptor alpha (ERRa) (AID 2282971). Particulars: HepG2 Attagene TRANS reporter, ERRa transactivation. In a few lines:
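Reporter transcripts from ERRa-Gal4 chimera activity measured in transiently transfected human HepG2 cells 24 hours after dosing, using RT-PCR with 6-FAM primer extension, HpaI digestion and capillary electrophoresis; DMSO is baseline.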

Test [13] can be described thus: ATG_M_19_TRANS: Attagene TRANS-FACTORIAL HepG2 Assay for M19 Transcription Factor (Internal Marker) (AID 2282974). Particulars: HepG2 Attagene TRANS-FACTORIAL M19 internal marker reporter. The gist of the method: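 Fluorescence of 6-FAM-labelled reporter cDNA fragments, separated by capillary electrophoresis, served as the readout. These derived from HepG2 cells carrying transfected GAL4-UAS reporter units after 24 h dosing, with DMSO as negative control.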

Test [14] addresses Oxysterols receptor LXR-beta (Homo sapiens) (UniProt P55055). Kind of test: ATG_LXRb_TRANS: Attagene TRANS-FACTORIAL HepG2 Assay for human Liver X Receptor beta (LXRb) (AID 2282981). As to conditions: HepG2 Attagene TRANS GAL4-LXRb reporter, mRNA. The gist of the method:
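Multiplexed reporter assay, HepG2, 24 h dosing. Fluorescence of labelled RT-PCR products after capillary electrophoresis gives transcript level; positive fitting direction relative to DMSO.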

Test [15] in a line: ATG_M_32_TRANS: Attagene TRANS-FACTORIAL HepG2 Assay for M32 Transcription Factor (Internal Marker) (AID 2282984). Particulars: HepG2 Attagene TRANS M32 internal marker reporter. The gist of the method:
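Internal-marker readout from a multiplexed transcription reporter panel. HepG2 cells were transfected with GAL4-UAS reporter units, treated 24 hours, and reporter transcript levels determined by fluorescence after RT-PCR and capillary separation.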

The target in test [16] is Nuclear receptor subfamily 4 group A member 2 (Homo sapiens) (UniProt P43354). Kind of test: ATG_NURR1_TRANS: Attagene TRANS-FACTORIAL HepG2 Assay for human Nuclear Receptor Related Protein 1 (NURR1) (AID 2282985). Particulars: HepG2 Attagene TRANS reporter, mRNA readout. In a few lines: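 Endpoint: reporter mRNA increase relative to DMSO. HepG2 cells transfected with reporter units, treated 24 h; RNA processed by RT-PCR, labelling, HpaI digestion and capillary electrophoresis.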
Sequence of Nuclear receptor subfamily 4 group A member 2 (Homo sapiens) (P43354 whole entry, looked up): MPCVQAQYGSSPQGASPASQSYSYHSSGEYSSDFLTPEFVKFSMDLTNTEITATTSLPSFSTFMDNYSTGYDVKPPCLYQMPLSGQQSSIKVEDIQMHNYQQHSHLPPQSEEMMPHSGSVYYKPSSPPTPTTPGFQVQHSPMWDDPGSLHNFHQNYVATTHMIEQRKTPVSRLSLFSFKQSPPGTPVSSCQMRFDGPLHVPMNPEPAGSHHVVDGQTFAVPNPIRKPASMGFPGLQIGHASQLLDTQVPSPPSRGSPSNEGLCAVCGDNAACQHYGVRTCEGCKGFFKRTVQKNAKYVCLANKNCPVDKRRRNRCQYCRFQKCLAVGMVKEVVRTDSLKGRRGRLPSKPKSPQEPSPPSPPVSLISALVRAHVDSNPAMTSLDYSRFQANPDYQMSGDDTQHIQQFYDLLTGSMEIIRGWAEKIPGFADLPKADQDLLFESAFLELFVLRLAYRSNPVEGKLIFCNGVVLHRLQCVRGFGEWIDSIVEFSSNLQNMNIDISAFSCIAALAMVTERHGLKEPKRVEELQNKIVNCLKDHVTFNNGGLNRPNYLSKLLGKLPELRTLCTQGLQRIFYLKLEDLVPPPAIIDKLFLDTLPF

Test [17] is described as follows: ATG_TGFb_CIS: Attagene CIS-FACTORIAL HepG2 Assay for human Transforming Growth Factor (TGF) (AID 2282967; active means hit-call score of the fitted dose curve at least 0.9, where 1 is the maximum; inactive means score below 0.9). As to conditions: HepG2 Attagene CIS TGFb reporter, mRNA transcription; actives raise or lower the signal. The gist of the method:
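Multiplexed cis-reporter HepG2 system, 24 h treatment; mRNA induction read by fluorescence after RT-PCR and CE; DMSO negative control, bidirectional curve fitting.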

Test [18] deals with Estrogen receptor (Homo sapiens) (UniProt P03372). The experiment in a line: ATG_ERa_TRANS: Attagene TRANS-FACTORIAL HepG2 Assay for human Estrogen Receptor alpha (ERa) (AID 2282970). As to conditions: HepG2 Attagene TRANS ERa GAL4 reporter, mRNA. The gist of the method: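 Reporter transcripts were measured 24 h after dosing by RT-PCR with fluorescent primer extension and capillary electrophoresis. The system is transiently transfected HepG2 expressing exogenous NR-Gal4 chimeras driving GAL4-UAS reporters; DMSO is the baseline.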

In test [19] the target is Estrogen-related receptor gamma (Homo sapiens) (UniProt P62508). Kind of test: ATG_ERRg_TRANS: Attagene TRANS-FACTORIAL HepG2 Assay for human Estrogen-Related Receptor gamma (ERRg) (AID 2282977).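 Further: hits increase reporter signal over DMSO so potencies reflect activators.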 Particulars: HepG2 Attagene TRANS reporter, ERRg transactivation. In a few lines: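 Exogenous NR-Gal4 chimera activity measured as reporter transcript induction after 24 h in transiently transfected HepG2 cells. RNA reverse-transcribed, PCR-amplified, 6-FAM-labelled and resolved by capillary electrophoresis; increase over DMSO baseline.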

Inconclusive results are not listed. The source made the active and inactive calls. How the source made its calls, unless noted: active means hit-call score of the fitted dose curve at least 0.9, where 1 is the maximum; inconclusive means response in the unintended direction; inactive means score below 0.9.

Sequence of Hepatocyte nuclear factor 4-alpha (Homo sapiens) (P41235 whole entry, looked up, the tested form may be a part): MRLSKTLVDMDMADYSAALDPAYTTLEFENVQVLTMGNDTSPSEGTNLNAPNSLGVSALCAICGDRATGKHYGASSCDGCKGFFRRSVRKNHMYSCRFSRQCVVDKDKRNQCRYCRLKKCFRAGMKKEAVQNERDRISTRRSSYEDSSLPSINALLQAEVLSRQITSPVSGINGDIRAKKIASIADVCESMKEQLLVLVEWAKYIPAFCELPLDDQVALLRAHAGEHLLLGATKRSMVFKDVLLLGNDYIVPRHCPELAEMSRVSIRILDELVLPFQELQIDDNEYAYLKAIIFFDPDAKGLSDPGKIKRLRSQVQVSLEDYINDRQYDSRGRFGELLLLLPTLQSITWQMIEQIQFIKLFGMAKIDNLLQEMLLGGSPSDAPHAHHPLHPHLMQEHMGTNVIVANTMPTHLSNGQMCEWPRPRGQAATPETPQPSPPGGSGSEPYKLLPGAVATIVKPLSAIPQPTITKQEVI
Sequence of Glucocorticoid receptor (Homo sapiens) (P04150 whole entry, looked up, the tested form may be a part): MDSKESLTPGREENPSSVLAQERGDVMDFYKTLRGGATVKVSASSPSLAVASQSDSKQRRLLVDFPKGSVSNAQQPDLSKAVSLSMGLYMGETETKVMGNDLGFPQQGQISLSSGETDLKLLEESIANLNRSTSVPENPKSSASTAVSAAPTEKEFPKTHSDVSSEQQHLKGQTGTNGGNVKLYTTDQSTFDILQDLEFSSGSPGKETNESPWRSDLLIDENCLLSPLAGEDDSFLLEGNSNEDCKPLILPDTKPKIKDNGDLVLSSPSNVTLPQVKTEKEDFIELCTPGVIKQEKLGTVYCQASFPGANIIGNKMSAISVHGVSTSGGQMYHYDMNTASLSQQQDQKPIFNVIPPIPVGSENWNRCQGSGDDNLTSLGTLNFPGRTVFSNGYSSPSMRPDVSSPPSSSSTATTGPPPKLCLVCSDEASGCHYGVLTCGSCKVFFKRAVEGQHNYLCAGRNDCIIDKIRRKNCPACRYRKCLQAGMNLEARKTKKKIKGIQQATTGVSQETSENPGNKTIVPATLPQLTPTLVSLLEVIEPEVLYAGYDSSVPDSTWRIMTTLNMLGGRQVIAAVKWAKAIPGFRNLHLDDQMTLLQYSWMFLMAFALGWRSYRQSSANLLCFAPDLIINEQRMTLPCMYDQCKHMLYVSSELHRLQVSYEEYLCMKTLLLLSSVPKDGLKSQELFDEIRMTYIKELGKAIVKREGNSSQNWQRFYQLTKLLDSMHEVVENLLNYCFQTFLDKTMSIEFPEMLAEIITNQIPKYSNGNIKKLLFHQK
Sequence of Nuclear respiratory factor 1 (Homo sapiens) (Q16656 whole entry, looked up): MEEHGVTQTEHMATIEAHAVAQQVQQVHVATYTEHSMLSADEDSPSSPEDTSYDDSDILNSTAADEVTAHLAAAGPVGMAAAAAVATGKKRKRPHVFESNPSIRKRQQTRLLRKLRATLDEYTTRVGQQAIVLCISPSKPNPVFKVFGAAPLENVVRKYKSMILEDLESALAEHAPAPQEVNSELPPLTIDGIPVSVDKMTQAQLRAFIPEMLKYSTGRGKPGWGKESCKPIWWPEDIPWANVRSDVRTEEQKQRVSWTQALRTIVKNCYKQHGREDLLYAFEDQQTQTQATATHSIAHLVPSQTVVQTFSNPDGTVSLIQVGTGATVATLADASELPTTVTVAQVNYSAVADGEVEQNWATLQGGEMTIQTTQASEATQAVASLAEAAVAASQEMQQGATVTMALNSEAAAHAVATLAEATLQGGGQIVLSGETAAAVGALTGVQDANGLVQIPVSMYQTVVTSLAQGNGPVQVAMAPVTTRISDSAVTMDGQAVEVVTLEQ
Sequence of Oxysterols receptor LXR-alpha (Homo sapiens) (Q13133 whole entry, looked up, the tested form may be a part): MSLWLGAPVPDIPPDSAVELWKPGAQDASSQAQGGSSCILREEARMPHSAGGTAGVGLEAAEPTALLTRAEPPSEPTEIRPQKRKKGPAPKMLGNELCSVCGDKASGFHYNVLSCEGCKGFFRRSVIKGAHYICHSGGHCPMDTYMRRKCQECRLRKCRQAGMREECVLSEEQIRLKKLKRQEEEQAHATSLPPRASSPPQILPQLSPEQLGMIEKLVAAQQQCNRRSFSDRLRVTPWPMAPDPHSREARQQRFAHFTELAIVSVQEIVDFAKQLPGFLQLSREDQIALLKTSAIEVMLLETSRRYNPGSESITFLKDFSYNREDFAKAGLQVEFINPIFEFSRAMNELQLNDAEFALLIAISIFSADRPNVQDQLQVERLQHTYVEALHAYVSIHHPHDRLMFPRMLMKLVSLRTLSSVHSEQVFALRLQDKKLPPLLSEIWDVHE
Sequence of Bile acid receptor (Homo sapiens) (Q96RI1 whole entry, looked up, the tested form may be a part): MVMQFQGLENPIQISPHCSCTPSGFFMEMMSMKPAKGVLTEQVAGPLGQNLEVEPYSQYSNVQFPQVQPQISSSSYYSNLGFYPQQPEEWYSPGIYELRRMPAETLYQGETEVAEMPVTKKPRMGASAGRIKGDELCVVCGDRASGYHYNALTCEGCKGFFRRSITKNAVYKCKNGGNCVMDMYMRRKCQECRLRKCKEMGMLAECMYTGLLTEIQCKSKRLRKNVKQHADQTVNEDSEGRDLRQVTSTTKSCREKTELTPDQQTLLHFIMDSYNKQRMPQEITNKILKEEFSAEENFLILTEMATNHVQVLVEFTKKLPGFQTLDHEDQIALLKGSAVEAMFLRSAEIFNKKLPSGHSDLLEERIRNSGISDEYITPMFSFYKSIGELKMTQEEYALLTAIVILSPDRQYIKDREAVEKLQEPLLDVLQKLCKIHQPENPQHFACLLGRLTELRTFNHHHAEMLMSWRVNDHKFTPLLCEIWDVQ
Sequence of Oxysterols receptor LXR-beta (Homo sapiens) (P55055 whole entry, looked up, the tested form may be a part): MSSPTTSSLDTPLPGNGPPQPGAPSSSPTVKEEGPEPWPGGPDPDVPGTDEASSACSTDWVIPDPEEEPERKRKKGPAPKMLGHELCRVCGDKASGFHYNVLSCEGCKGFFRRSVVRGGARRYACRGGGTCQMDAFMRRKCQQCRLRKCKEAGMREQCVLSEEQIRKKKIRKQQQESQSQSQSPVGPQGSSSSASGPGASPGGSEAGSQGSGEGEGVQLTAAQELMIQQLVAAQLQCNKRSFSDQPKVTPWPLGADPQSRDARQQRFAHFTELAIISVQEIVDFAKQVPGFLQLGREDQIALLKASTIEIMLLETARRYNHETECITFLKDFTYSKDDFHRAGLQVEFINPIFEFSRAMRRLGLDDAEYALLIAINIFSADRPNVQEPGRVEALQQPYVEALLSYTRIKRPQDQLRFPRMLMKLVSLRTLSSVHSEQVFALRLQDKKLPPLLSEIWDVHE

As for `CCOC(=O)CN`, the molecule was classed as inactive in test [1], in test [2], in [3], in [4], in test [5] and in [6]. The result in test [7], in test [8], in test [9], in [10] and in test [11] was inactive.
`COCCOCCOCCO`: the outcome in [1], in [2], in test [12], in test [3], in [13] and in test [4] was inactive. For the same molecule, the outcome in test [5], in test [14], in test [8], in test [15], in test [16] and in test [10] was inactive. In addition, the molecule was called inactive in [11].
`Cc1cc(=O)oc2cc(N(C)C)ccc12`: the outcome in [1], in test [2], in test [3], in [4], in test [5] and in test [6] was inactive. Also, the molecule was called inactive in test [7], in test [9], in [15], in [10] and in test [11].
Take `CC(=O)c1c(C)c([N+](=O)[O-])c(C(C)(C)C)c([N+](=O)[O-])c1C`: the AC50 in test [17] is 100 µM (active); in test [2] it was 4.01 µM (active); in test [16], 10.2 µM (active). The outcome in [3], in test [5], in [6], in test [14], in test [8] and in test [9] was inactive. Besides, the outcome in test [10] and in test [11] was inactive.
As for `O=CN1CCOCC1`, the molecule was called inactive in [17], in [18], in [3], in [13], in test [7] and in [14]. For the same molecule, the outcome in [8], in test [9], in test [15] and in test [11] was inactive.
For `COC(=O)c1ccc(C)cc1C1=NC(C)(C(C)C)C(=O)N1` (stereo not given) (tested in a mixture with another compound), the call in test [17], in test [3], in test [13], in [19], in test [7] and in test [16] was inactive. Moreover, the call in test [10] and in test [11] was inactive. The AC50 in test [2] is 26.8 µM (active).
Regarding `OCCCCC(O)CO` (stereo not given), the molecule was classed as inactive in [17], in [2], in test [12], in test [13], in [4] and in test [5]. The molecule was called inactive in [9], in test [10] and in test [11].
In the case of `C[Si](C)(C)O[Si](C)(C)C`, the result in test [17], in test [2], in test [3], in [13], in [4] and in test [6] was inactive. Besides, the molecule was classed as inactive in test [7], in test [8], in test [15], in [10] and in [11].
